Most compounds without a hit are left out; they make up all but 3% or so of the library.
SENP8 block-1 = SENP8 protease inhibitors, primary screen, biochemical, luminescence | actives 1.2% (n = 330,000) | purified SENP8, Z-RLRGG-aminoluciferin cleavage | inhibition, % at 10 µM | AID 2540, 2010; in the data active = inhibition above about 50%
Target sequence (Q96LD8 whole entry, looked up): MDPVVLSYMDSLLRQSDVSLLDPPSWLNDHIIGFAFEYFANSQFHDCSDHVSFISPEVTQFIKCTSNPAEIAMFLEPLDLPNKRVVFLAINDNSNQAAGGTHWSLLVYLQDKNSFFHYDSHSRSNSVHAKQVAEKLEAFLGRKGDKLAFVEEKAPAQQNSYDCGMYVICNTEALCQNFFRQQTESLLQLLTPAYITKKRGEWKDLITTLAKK
SENP6 block = SENP6 protease inhibitors, primary screen, biochemical, luminescence, uHTS. actives 1.8% (n = 330,000). Sentrin-specific protease 6 (Homo sapiens), Q9GZR1. Recombinant SENP6 catalytic domain, aminoluciferin luminescence. inhibition, % at 10 µM;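 active = inhibition above about 50% at the single tested dose, limit read from the data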;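 also: plate controls were DMSO wells with enzyme for no effect and DMSO wells lacking enzyme for full effect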
SENP8 block-2 = human SENP8 protease inhibitors, primary screen, biochemical, fluorescence, Nedd8 protein substrate, uHTS; AID 602440, 2012; inhibition, % at 20 µM; recombinant SENP8; actives 0.64% (n = 360,000); Sentrin-specific protease 8 (Homo sapiens), Q96LD8; in the data active = inhibition mostly above about 40%, no sharp cut-off; inactive = mostly below about 27%
TRAIL sens C8 = viability loss with TRAIL in NB7+C8 cells, primary screen, TRAIL sensitizer project, cell-based, ATPlite luminescence; inhibition (viability loss, TRAIL sensitization), % at 10 µM; actives 1% (n = 360,000);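 active = compounds causing at least 50% loss of cell viability in the single-dose screen, relative to plate controls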
SENP7 inh = SENP7 protease inhibitors, primary screen, biochemical, luminescence, uHTS; Sentrin-specific protease 7 (Homo sapiens), Q9BQF6; recombinant SENP7, Z-RLRGG-aminoluciferin luminescence, 40 min; inhibition, % at 5 µM; actives 1.5% (n = 330,000); AID 434973, 2010;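 active = inhibition above about 50% at the single test dose, limit read from the data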;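 also: plate controls were DMSO with enzyme for no effect and no enzyme buffer wells for full effect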
Target sequence (Q9BQF6 706-1050 limits assumed): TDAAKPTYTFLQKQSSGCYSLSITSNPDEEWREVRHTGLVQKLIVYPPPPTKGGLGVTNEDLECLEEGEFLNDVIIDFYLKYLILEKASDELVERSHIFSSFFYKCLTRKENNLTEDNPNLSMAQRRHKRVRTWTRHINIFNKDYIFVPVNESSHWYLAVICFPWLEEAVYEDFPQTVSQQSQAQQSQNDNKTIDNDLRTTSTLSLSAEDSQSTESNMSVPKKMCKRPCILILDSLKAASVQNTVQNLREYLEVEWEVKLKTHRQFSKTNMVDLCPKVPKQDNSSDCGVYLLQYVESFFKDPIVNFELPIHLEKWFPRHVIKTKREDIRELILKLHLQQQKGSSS
PPC-1+TRAIL kill = compounds killing PPC-1 cancer cells with TRAIL present, primary screen, TRAIL potentiator project, ATPLite luminescence, uHTS | actives 0.41% (n = 220,000) | cell killing (% activity), % at 4 µM or 5 µM | AID 1443, 2008 | PPC-1 cells + TRAIL, ATPLite viability luminescence;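 active = cell killing above 50% in the first pass at 4 µM, then a duplicate retest at 5 µM averaging 50% or more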;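 also: plate controls were cells with TRAIL plus DMSO for no effect and medium-only wells lacking cells for full effect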
PPC-1 tox = cytotoxicity in PPC-1 cells, confirmation, cytotoxicity control for TRAIL apoptosis potentiator project, cell-based, ATP content luminescence. actives 50% (n = 1,200). PPC-1 viability, ATPlite luminescence, overnight. cytotoxicity, % at 5 µM. shares compounds with PPC-1+TRAIL kill;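 active = reconfirmed compounds whose average cytotoxicity reaches 50% or more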;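 also: 0% = DMSO-treated cells and 100% = wells holding medium but no cells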
Active calls of the source: *.

For CCOc1ccc2[nH]c(S(=O)(=O)CC)nc2c1Cl the results were SENP8 block-1 -7.0, SENP6 block -8.3, SENP8 block-2 8.8, TRAIL sens C8 -5.5, SENP7 inh -0.4, PPC-1+TRAIL kill 6.5 and PPC-1 tox 21.9.
CC(=O)Nc1ccc(S(=O)(=O)Nc2nc3ccccc3nc2N2CCc3ccccc3C2)cc1 was read as SENP8 block-1 7.5, SENP6 block 10.7, SENP8 block-2 -276.0, TRAIL sens C8 5.9, SENP7 inh 13.7 and PPC-1+TRAIL kill 26.8.
For CSC1=NSC2=NC(=O)/C(=C\c3cccs3)C(=N)N12 the results were SENP8 block-2 17.1, TRAIL sens C8 36.3 and PPC-1+TRAIL kill 4.7.
For CCOC(=O)CNc1c(-c2ccc(O)cc2)nc2ccc(Cl)cn12 the results were SENP8 block-1 7.9, SENP6 block 14.4, SENP8 block-2 -269.0, TRAIL sens C8 4.1, SENP7 inh -2.9, PPC-1+TRAIL kill -10.1 and PPC-1 tox -13.5.
Screening COc1ccc(/C=N/Nc2ccc(C(=O)O)cc2)c(OC)c1OC returned SENP8 block-1 6.8, SENP6 block -6.7, SENP8 block-2 -197.1, TRAIL sens C8 -1.2 and SENP7 inh 21.3.
`CCCc1cc(=O)[nH]c(SCC(=O)N2CCN(c3ccc(F)cc3)CC2)n1` gave SENP8 block-1 3.0, SENP6 block -8.5, SENP8 block-2 14.2, TRAIL sens C8 -2.6, SENP7 inh -2.1, PPC-1+TRAIL kill 6.8 and PPC-1 tox 0.5.
For OCc1nc2ccccc2n1/N=C/c1cccs1 the results were SENP8 block-1 -7.3, SENP6 block -18.5, SENP8 block-2 3.9, TRAIL sens C8 -0.7, SENP7 inh 15.4 and PPC-1+TRAIL kill -0.7.
Cn1cnnc1Sc1ccc(C(=O)OCC(=O)NC2CC2)cc1[N+](=O)[O-] was read as SENP8 block-2 14.4, TRAIL sens C8 -0.2, PPC-1+TRAIL kill 13.8 and PPC-1 tox 1.2.
For Cc1ccc(C(=O)Nc2cnc3ccccc3c2)cc1 the results were SENP8 block-1 93.6*, SENP6 block 97.0*, SENP8 block-2 1.5, TRAIL sens C8 78.2*, SENP7 inh 98.3*, PPC-1+TRAIL kill 69.8* and PPC-1 tox 67.4*.
Screening O=C(CN1C(=O)NC(CCc2ccccc2)C1=O)Nc1cccc(Br)c1 (stereo not given) returned SENP8 block-1 -2.1, SENP6 block 0.3, SENP8 block-2 7.1, TRAIL sens C8 -16.8 and SENP7 inh -4.0.
`O=C(CCN1CCN(CCO)CC1)Nc1ccc(F)c(F)c1` gave SENP8 block-1 4.0, SENP6 block -6.4, SENP8 block-2 13.4, TRAIL sens C8 -6.2, SENP7 inh -0.4, PPC-1+TRAIL kill -1.2 and PPC-1 tox 5.2.
Screening COc1ccc(C(=O)OCC(=O)c2ccc[nH]2)cc1 returned SENP8 block-1 3.6, SENP6 block 20.7, SENP8 block-2 -4.9, TRAIL sens C8 0.3 and SENP7 inh -0.3.
`COC(=O)c1ccccc1NC(=O)Cn1c(CCC(=O)O)ccc1-c1cccs1` gave SENP8 block-1 -3.4, SENP6 block -4.7, SENP8 block-2 -51.9, TRAIL sens C8 7.2, SENP7 inh -1.8, PPC-1+TRAIL kill 6.5 and PPC-1 tox 14.9.
`COC(=O)c1ccccc1NC(=O)Cn1c(=O)oc2ccc(Cl)cc21` gave SENP8 block-1 -3.8, SENP6 block -10.2, SENP8 block-2 2.8, TRAIL sens C8 -3.1, SENP7 inh -3.3, PPC-1+TRAIL kill 6.8 and PPC-1 tox 3.7.
Screening CN1C(=O)/C(=C2\SC(N3CCCCCC3)=NC2=O)c2ccccc21 returned SENP8 block-1 -23.0, SENP6 block -11.5, SENP8 block-2 13.2, TRAIL sens C8 50.9*, SENP7 inh -2.5, PPC-1+TRAIL kill 58.8* and PPC-1 tox 49.0.
O=C(NC(=O)c1ccccc1O)c1ccc2c(c1)CCO2 was read as SENP8 block-1 51.0*, SENP6 block 65.0*, SENP8 block-2 -33.0, TRAIL sens C8 74.4*, SENP7 inh 42.0, PPC-1+TRAIL kill 68.7* and PPC-1 tox 67.6*.
`Cc1ccccc1NC(C)C(=O)N/N=C/c1ccccc1OCc1cccc(Br)c1` (stereo not given) gave SENP8 block-1 -10.2, SENP6 block -15.5, SENP8 block-2 18.2, TRAIL sens C8 0.3, SENP7 inh -3.5 and PPC-1+TRAIL kill 1.1.
For CCOC(=O)N1CCN(C(=O)Nc2ccc3nc(C)sc3c2)CC1 the results were SENP8 block-1 -3.2, SENP6 block -4.2, SENP8 block-2 -121.7, TRAIL sens C8 2.2, SENP7 inh -1.5 and PPC-1+TRAIL kill 15.9.
For CC(=O)Nc1ccc(NC(=O)CSc2nnc(-c3cc(C)[nH]n3)n2N)cc1 the results were SENP8 block-1 -6.2, SENP6 block 20.6, SENP8 block-2 -17.8, TRAIL sens C8 -16.1 and SENP7 inh 3.9.
For CC(=O)Nc1cccc(NC(=O)COc2ccc3c(c2)OCO3)c1 the results were SENP8 block-1 -4.5, SENP6 block 5.1, SENP8 block-2 17.6, TRAIL sens C8 8.6 and SENP7 inh -0.5.
For Cc1ccc(NC(=O)c2cc3ccccc3o2)cc1S(=O)(=O)N(C)C the results were SENP8 block-2 11.9, TRAIL sens C8 66.9*, PPC-1+TRAIL kill 49.5 and PPC-1 tox 46.2.
`CCN1CCN(CCCNC(=O)CCC(=O)N2CC(C)Oc3ccc(C)cc32)CC1` (stereo not given) gave SENP8 block-1 0.1, SENP6 block -6.4, SENP8 block-2 4.1, TRAIL sens C8 -0.1 and SENP7 inh 1.0.
Screening CCCCN(C)c1c(C)nc2ccc(C(=O)N(CC)CCN(C)C)cn12 returned SENP8 block-2 -37.7 and TRAIL sens C8 0.9.
For CCN(CC)C(=O)Oc1ccc2c(=O)c(-c3ccc(OC)cc3)coc2c1 the results were SENP8 block-1 -10.8, SENP6 block -3.7, SENP8 block-2 -12.8, TRAIL sens C8 21.9, SENP7 inh 1.3 and PPC-1+TRAIL kill -2.3.

Screening data from PubChem BioAssay.
